Assay outcomes deposited in PubChem BioAssay by Sanford-Burnham Center for Chemical Genomics.
Shown are actives, neighbours in structure and some others; about 2.7% of the full set was active somewhere.
NadD inh = blocks S. aureus nicotinate mononucleotide adenylyltransferase. purified NadD enzyme, colorimetric absorbance read-out. inhibition, % at 20 µM. actives 0.78% (n = 360,000); in the data active means inhibition above about 26%
MPTP block = inhibitors of mitochondrial permeability transition pore; isolated mouse mitochondria, Ca2+ swelling absorbance, 30 min; inhibition, % at 10 µM; actives 1.4% (n = 360,000); AID 602449;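 active means inhibition of 50% or more, scaled per plate between neutral and stimulator controls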;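 further: 0% = DMSO wells given calcium and 100% = 1 mM EGTA wells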
H9c2 TAG inh = inhibitors of triacylglycerol accumulation; inhibition, % at 12.5 µM; actives 0.66% (n = 230,000); AID 651582; H9c2 cells, Nile Red lipid (TAG) fluorescence; cells loaded with 200 µM oleic acid;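 active means pattern-corrected inhibition of lipid staining of at least 50% with the nuclear-stain viability signal not falling by more than 50%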;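 further: 0% = DMSO wells and 100% = triacsin C control wells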
aDG glyco act = increases alpha dystroglycan glycosylation. AID 624168. actives 0.22% (n = 360,000). Pro5-aDG cells, alpha-DG glycosylation AlphaScreen (IIH6); 0% Pro5, 100% B10-LARGE cell signal. activation, % at 10 µM;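 active means activation of at least 8% versus controls, or a plate z-score of at least 8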;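 further: Pro5 are CHO cells carrying HIG-tagged alpha-DG that lacks glycosylation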
MPTP counter = membrane potential counter-screen of mitochondrial pore inhibitors. shares compounds with MPTP block. isolated mitochondria, Rhodamine 123 fluorescence. inhibition, % at 10 µM. actives 78% (n = 5,000). AID 624504; in the data active means inhibition above about 22%;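 further: 0% = DMSO vehicle and 100% = positive control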
* = called active by the depositor.

What do the screens show for `Cc1cc(/C(N)=N/OC(=O)Nc2ccc(Cl)cc2)no1`?
NadD inh: -2.0; MPTP block: 57.2*; H9c2 TAG inh: -9.7; aDG glyco act: 0.0; MPTP counter: 82.2*

How did O=C1NC(=O)C(=Cc2ccc(Cl)cc2Cl)S1 do in these assays?
NadD inh: -2.8; MPTP block: 81.0*; H9c2 TAG inh: -2.8; aDG glyco act: 0.3; MPTP counter: 93.6*

What do the screens show for `O=C1NC(=S)SC1=Cc1ccc(Cl)cc1`?
NadD inh: 3.7; MPTP block: 94.6*; H9c2 TAG inh: -0.3; aDG glyco act: 0.0; MPTP counter: 78.8*

Results for C#CCNC(=O)c1csc([C@@H]2O[C@H](CO)[C@@H](O)[C@H]2O)n1 ?
NadD inh: -2.2; MPTP block: -0.9; H9c2 TAG inh: -7.9; aDG glyco act: -0.1

What do the screens show for `COc1cccc(NC(=S)N2CCN(C)CC2)c1`?
NadD inh: -2.4; MPTP block: 0.0; aDG glyco act: -0.1

What do the screens show for `COc1ccc(CNC(=O)Nc2cccc(Cl)c2)cc1`?
NadD inh: -3.4; MPTP block: 0.1; H9c2 TAG inh: -48.7; aDG glyco act: 0.0

How did CC(C)CN(C(=O)COc1ccccc1C(=O)NCc1ccccc1)C1CCS(=O)(=O)C1 (configuration not stated) do in these assays?
NadD inh: 1.8; MPTP block: -0.3; H9c2 TAG inh: 6.7; aDG glyco act: 0.0

What do the screens show for `O=C(Nc1ncc([N+](=O)[O-])s1)c1cccc([N+](=O)[O-])c1`?
NadD inh: -6.7; MPTP block: 56.3*; aDG glyco act: -0.1; MPTP counter: 78.8*

Results for CCCCCc1ccc(S(=O)(=O)NCCc2ccncc2)cc1 ?
NadD inh: 2.2; MPTP block: 63.3*; aDG glyco act: 1.3; MPTP counter: 82.8*

Results for CCSCCc1nnc(NC(=O)Nc2cccc(C(F)(F)F)c2)s1 ?
NadD inh: 0.3; MPTP block: 79.5*; H9c2 TAG inh: -8.9; aDG glyco act: -0.8; MPTP counter: 72.6*

What do the screens show for `O=C(Nc1ccc2oc(-c3ccccc3Cl)nc2c1)c1ncn[nH]1`?
NadD inh: 9.0; MPTP block: -1.5; aDG glyco act: 0.2

Results for Fc1cc(F)cc(NC(=S)Nc2ccccc2N2CCOCC2)c1 ?
NadD inh: -0.1; MPTP block: 94.3*; H9c2 TAG inh: -7.2; aDG glyco act: 0.2; MPTP counter: 101.7*

What do the screens show for `CC1=C(C(=O)N2CCCCCC2)CC(CC(=O)NCCN2CCOCC2)C(=O)N1Cc1ccc(F)cc1` (configuration not stated)?
NadD inh: 5.3; MPTP block: 1.2; aDG glyco act: -0.3

How did O=C(Nc1cccc(Cl)c1)c1nc[nH]c1C(=O)NCc1ccccc1 do in these assays?
NadD inh: 6.5; MPTP block: 2.4; H9c2 TAG inh: -48.7; aDG glyco act: -0.3

How did O=C(O)c1c[nH]c2ccc([N+](=O)[O-])cc2c1=O do in these assays?
NadD inh: 1.2; MPTP block: -1.3; H9c2 TAG inh: 12.0; aDG glyco act: -0.1

Results for O=C(NC(NC(=S)N1CCOCC1)C(Cl)(Cl)Cl)c1ccc(Cl)cc1 (configuration not stated) ?
NadD inh: -6.0; MPTP block: 67.0*; aDG glyco act: 0.0; MPTP counter: 83.4*

What do the screens show for `COC(=O)c1cc(NC(=S)NCc2ccc(Cl)cc2)cc(C(=O)OC)c1`?
NadD inh: -0.6; MPTP block: 98.1*; H9c2 TAG inh: -5.4; aDG glyco act: 0.1; MPTP counter: 79.2*

What do the screens show for `CN1CCN([C@H]2CS(=O)(=O)N[C@@H]2COCc2ccccc2)CC1`?
NadD inh: -4.1; MPTP block: -1.0; aDG glyco act: 0.2

Results for CC1(C)C(=O)Nc2ccccc2N1C(=O)CSc1nc(-c2ccccc2)cs1 ?
NadD inh: 0.1; MPTP block: 98.2*; aDG glyco act: 1.6; MPTP counter: 69.9*

What do the screens show for `FC(F)(F)c1cccc(NC(=S)Nc2ccc(Cl)c(Cl)c2)c1`?
NadD inh: 0.5; MPTP block: 80.8*; H9c2 TAG inh: -9.5; aDG glyco act: -0.1; MPTP counter: 65.2*

What do the screens show for `COc1ccc(NC(=O)CSc2nnc(C)n2C2CC2)cc1S(=O)(=O)N1CCOCC1`?
NadD inh: -1.5; MPTP block: -1.0; H9c2 TAG inh: 5.7; aDG glyco act: -0.1

Results for Cc1cccc(NC(=S)NC(NC(=O)OCc2ccccc2)C(Cl)(Cl)Cl)c1 (configuration not stated) ?
NadD inh: 7.8; MPTP block: 73.9*; aDG glyco act: 0.2; MPTP counter: 79.7*

Results for O=C(Nc1ccnn1C1CCN(CCCc2ccccc2)CC1)c1ccccc1Cl ?
NadD inh: -8.5; MPTP block: -0.7; H9c2 TAG inh: 16.6; aDG glyco act: -0.3

What do the screens show for `COc1cc(C)c(NC(=S)Nc2cccc(Cl)c2)cc1OC`?
NadD inh: -3.2; MPTP block: 82.8*; aDG glyco act: 0.0; MPTP counter: 82.9*

How did CC(C)S(=O)(=O)c1csc(NC(=O)Nc2cc(Cl)ccc2Cl)c1Cl do in these assays?
NadD inh: -1.7; MPTP block: 86.1*; H9c2 TAG inh: -9.4; aDG glyco act: 1.2; MPTP counter: 76.1*

Results for O=C(Nc1nc(-c2cc(Cl)sc2Cl)cs1)c1cccs1 ?
NadD inh: -2.9; MPTP block: -0.5; H9c2 TAG inh: 4.9; aDG glyco act: 0.3

How did Clc1ccc2[nH]cc(-c3nnnn3-c3ccc4ccccc4c3)c2c1 do in these assays?
NadD inh: 18.5; MPTP block: 83.7*; H9c2 TAG inh: 2.1; aDG glyco act: 1.0; MPTP counter: 77.4*

Results for S=C(NCc1ccco1)Nc1cccc(Cl)c1 ?
NadD inh: -2.4; MPTP block: 59.9*; aDG glyco act: -0.1; MPTP counter: 72.7*

What do the screens show for `NS(=O)(=O)c1ccc(CNc2ncnc3sccc23)cc1`?
NadD inh: 4.1; MPTP block: -0.9; aDG glyco act: 0.8

What do the screens show for `C[C@@H]1CNC(=O)c2c(C(=O)Nc3ccc(CNC(=O)OC(C)(C)C)cc3)ncn21`?
NadD inh: 11.9; MPTP block: 0.2; H9c2 TAG inh: 14.0; aDG glyco act: 1.3

How did COc1ccc(CN2C[C@H]3CON(C)[C@H]3C[C@H]2c2ccc(-c3ccccc3)cc2)cc1 do in these assays?
NadD inh: -2.1; MPTP block: 1.3; aDG glyco act: 0.0

What do the screens show for `COc1cc(NC(=O)c2ccccc2)c(OC)cc1Cl`?
NadD inh: -7.2; MPTP block: -3.4; H9c2 TAG inh: -2.7; aDG glyco act: 0.6
